Assay results reported in ChEMBL document CHEMBL2218924, “A broad activity screen in support of a chemogenomic map for kinase signalling research and drug discovery” (Biochem J, 2013).

The compounds below were run against Calcium/calmodulin-dependent protein kinase type II subunit delta (Homo sapiens) (UniProt Q13557). Details: at 1 µM.
Chain of Calcium/calmodulin-dependent protein kinase type II subunit delta (Homo sapiens) (Q13557 whole entry): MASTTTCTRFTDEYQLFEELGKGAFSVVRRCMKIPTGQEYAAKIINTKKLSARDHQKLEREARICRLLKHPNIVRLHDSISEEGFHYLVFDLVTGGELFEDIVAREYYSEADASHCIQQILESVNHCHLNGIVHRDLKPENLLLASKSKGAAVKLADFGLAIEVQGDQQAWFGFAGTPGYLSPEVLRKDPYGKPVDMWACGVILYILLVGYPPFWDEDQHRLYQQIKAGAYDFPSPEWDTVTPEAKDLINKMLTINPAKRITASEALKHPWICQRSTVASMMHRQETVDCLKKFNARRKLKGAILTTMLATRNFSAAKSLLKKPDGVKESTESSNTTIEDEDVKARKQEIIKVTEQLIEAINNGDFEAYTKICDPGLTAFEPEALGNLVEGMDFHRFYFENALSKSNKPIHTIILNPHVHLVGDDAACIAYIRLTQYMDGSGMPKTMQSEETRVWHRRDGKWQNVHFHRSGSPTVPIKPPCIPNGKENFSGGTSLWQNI

Compound	residual activity [%]
NC(=O)Nc1sc(-c2ccc(F)cc2)cc1C(N)=O	83
COc1cc2nccc(Oc3ccc(NC(=O)Nc4cc(C)on4)c(Cl)c3)c2cc1OC	102
O=c1cc(N2CCOCC2)oc2c1ccc1ccccc12	99
Nc1ncnc2[nH]nc(Nc3ccc(F)cc3)c12	77
CC(C)(C)n1nc(Cc2cccc3ccccc23)c2c(N)ncnc21	106
O=C(NC(NC(=S)Nc1ccc(F)c([N+](=O)[O-])c1)C(Cl)(Cl)Cl)C(c1ccccc1)c1ccccc1 (configuration not stated)	99
COc1ccc(-c2cnc3c(-c4ccsc4)cnn3c2)cc1	80
CCN(CC)CCNC(=O)c1c(C)[nH]c(/C=C2\C(=O)Nc3ccc(Cl)cc32)c1C	3
NCCNc1ncc(C(N)=O)c(Nc2cccc(C(F)(F)F)c2)n1	51
CC(C)c1nn(-c2c(Cl)cccc2Cl)c2nc(Cc3ccc(OCCO)cc3)[nH]c(=O)c12	94
CC(C)(C)c1nc2c3ccc(F)cc3c3c(=O)[nH]ccc3c2[nH]1	24
O=C1NC(=O)C(c2cn(CCCO)c3ncccc23)=C1c1cnccn1	80
O=C1NC(=O)c2c1c1c3ccccc3[nH]c1n1cncc21	12
O=C(O)/C=C/c1cc(Br)c(Br)c(Br)c1Br	83
CCCCc1c(-c2ccc(OC)cc2)[nH]c2nccnc12	73
O=C(CCCc1ccc(-c2ccccc2F)cc1)Nc1ccc(O)cc1	109
Cn1sc(=O)n(Cc2ccccc2)c1=O	98
Nc1ncnc2c1cnn2-c1ccccc1	98
O=C1Nc2ccc(Cl)cc2/C1=C/c1cc(Cl)c(O)c(Cl)c1	69
c1ccc(-c2cnc(Nc3ccc(OCCN4CCCC4)cc3)s2)cc1	22
Nc1ncnc2c1c(-c1ccc(Oc3ccccc3)cc1)cn2C1CCCC1	98
O=C(c1ccccc1)c1ccc(N2CCOCC2)cc1O	100
O=C1Cc2c([nH]c3ccc(Br)cc23)-c2ccccc2N1	58
Cn1c2ccccc2c2c3c(c4c5ccccc5n(CCC#N)c4c21)CNC3=O	1
COc1ccc2c(c1)c(C1=C(c3c[nH]c4ccccc34)C(=O)NC1=O)cn2CCCN(C)C	42
O=C1NC(=O)C(c2cn(CCCn3ccnc3)c3ccccc23)=C1Nc1ccccc1	77
Nc1n[nH]c2nc3ccccc3nc12	86
O=c1cc(N2CCNCC2)oc2c(-c3ccccc3)cccc12	101
COc1cc2ncnc(Nc3cccc(Cl)c3)c2cc1OC	60

The compounds below were run against Calcium/calmodulin-dependent protein kinase type II subunit delta (Homo sapiens) (UniProt Q13557). Details: at 10 µM.

Compound	residual activity [%]
NC(=O)Nc1sc(-c2ccc(F)cc2)cc1C(N)=O	31
O=c1cc(N2CCOCC2)oc2c1ccc1ccccc12	75
Nc1ncnc2[nH]nc(Nc3ccc(F)cc3)c12	26
CC(C)(C)n1nc(Cc2cccc3ccccc23)c2c(N)ncnc21	78
O=C(NC(NC(=S)Nc1ccc(F)c([N+](=O)[O-])c1)C(Cl)(Cl)Cl)C(c1ccccc1)c1ccccc1 (configuration not stated)	82
COc1ccc(-c2cnc3c(-c4ccsc4)cnn3c2)cc1	87
CCN(CC)CCNC(=O)c1c(C)[nH]c(/C=C2\C(=O)Nc3ccc(Cl)cc32)c1C	1
NCCNc1ncc(C(N)=O)c(Nc2cccc(C(F)(F)F)c2)n1	9
CC(C)c1nn(-c2c(Cl)cccc2Cl)c2nc(Cc3ccc(OCCO)cc3)[nH]c(=O)c12	67
CC(C)(C)c1nc2c3ccc(F)cc3c3c(=O)[nH]ccc3c2[nH]1	11
O=C1NC(=O)C(c2cn(CCCO)c3ncccc23)=C1c1cnccn1	64
O=C1NC(=O)c2c1c1c3ccccc3[nH]c1n1cncc21	6
O=C(O)/C=C/c1cc(Br)c(Br)c(Br)c1Br	26
CCCCc1c(-c2ccc(OC)cc2)[nH]c2nccnc12	42
O=C(CCCc1ccc(-c2ccccc2F)cc1)Nc1ccc(O)cc1	78
Cn1sc(=O)n(Cc2ccccc2)c1=O	90
Nc1ncnc2c1cnn2-c1ccccc1	63
O=C1Nc2ccc(Cl)cc2/C1=C/c1cc(Cl)c(O)c(Cl)c1	10
c1ccc(-c2cnc(Nc3ccc(OCCN4CCCC4)cc3)s2)cc1	4
Nc1ncnc2c1c(-c1ccc(Oc3ccccc3)cc1)cn2C1CCCC1	68
O=C(c1ccccc1)c1ccc(N2CCOCC2)cc1O	76
O=C1Cc2c([nH]c3ccc(Br)cc23)-c2ccccc2N1	16
Cn1c2ccccc2c2c3c(c4c5ccccc5n(CCC#N)c4c21)CNC3=O	1
COc1ccc2c(c1)c(C1=C(c3c[nH]c4ccccc34)C(=O)NC1=O)cn2CCCN(C)C	8
O=C1NC(=O)C(c2cn(CCCn3ccnc3)c3ccccc23)=C1Nc1ccccc1	23
Nc1n[nH]c2nc3ccccc3nc12	36
O=c1cc(N2CCNCC2)oc2c(-c3ccccc3)cccc12	77
COc1cc2ncnc(Nc3cccc(Cl)c3)c2cc1OC	18
